Experimental data: the supplement of paper PMC12350171
Structures can show the parent of a compound that is named as a salt. A number with no mark means an inactive call.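 How the source made its calls: active = AUC significantly below DMSO controls by Student t-fit with adjusted P under 0.01; inactive = not significantly reduced.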

Tested on: Haemophilus parainfluenzae
Test: growth AUC normalised to DMSO control (fraction of control); higher = less growth inhibition, active = hit call of the paper
Conditions: 20 µM
How it was run: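 After two anaerobic passages, pathogens were added at a starting OD578 of 0.01 to pre-reduced mGAM plates holding compound at 20 μM with 1% DMSO; hemin and NAD were supplemented for Haemophilus parainfluenzae. Sealed with breathable membranes, plates were read at OD578 hourly for 24 h, in three biological replicates. The trapezoidal rule, applied up to the exponential-to-stationary transition, gave the growth-curve AUC, which was normalised to DMSO controls on the same plate.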

| Structure (SMILES) | growth AUC normalised to DMSO control |
| --- | --- |
| CN(C)/N=N/c1[nH]cnc1C(N)=O [Dacarbazine] | 0.999 |
| CCN(CC)CCCC(C)Nc1ccnc2cc(Cl)ccc12 (stereo not drawn) [Chloroquine diphosphate] | 1.01 |
| CN(C)CCC=C1c2ccccc2COc2ccccc21 [Doxepin hydrochloride] | 0.972 |
| N=C(N)N/N=C/c1c(Cl)cccc1Cl [Guanabenz acetate] | 0.972 |
| CCCN[C@H]1CCc2nc(N)sc2C1 [Pramipexole dihydrochloride] | 0.985 |
| C=C1c2c(Cl)ccc(O)c2C(O)=C2C(=O)[C@]3(O)C(O)=C(C(N)=O)C(=O)[C@@H](N(C)C)[C@@H]3[C@@H](O)[C@H]12.O=C(O)c1cc(S(=O)(=O)O)ccc1O [Meclocycline sulfosalicylate] | 0.0341 (active) |
| CC(N)(Cc1ccc(O)c(O)c1)C(=O)O (stereo not drawn) [(L) Methyldopa] | 1.04 |
| COc1cc(OC)c(C(=O)CCCN2CCCC2)c(OC)c1 [Buflomedil hydrochloride] | 1.01 |
| C[C@H]1C[C@H]2[C@@H]3CCC4=CC(=O)C=C[C@]4(C)[C@@]3(F)[C@@H](O)C[C@]2(C)[C@@]1(O)C(=O)CO [Betamethasone] | 0.974 |
| COc1cc(C)c(/C=C/C(C)=C/C=C/C(C)=C/C(=O)O)c(C)c1C [Acitretin] | 0.995 |
| CC(C)NC(=N)NC(=N)Nc1ccc(Cl)cc1 [Proguanil hydrochloride] | 0.973 |
| Cc1onc(-c2ccccc2Cl)c1C(=O)N[C@@H]1C(=O)N2[C@@H]1SC(C)(C)[C@@H]2C(=O)O [Cloxacillin sodium salt] | 0.914 |
| Cc1onc(-c2c(Cl)cccc2Cl)c1C(=O)N[C@@H]1C(=O)N2[C@@H]1SC(C)(C)[C@@H]2C(=O)O [Dicloxacillin sodium salt hydrate] | 0.893 |
| OCCOCCN1CCN(C(c2ccccc2)c2ccc(Cl)cc2)CC1 (stereo not drawn) [Hydroxyzine dihydrochloride] | 0.978 |
| COc1ccc([C@@H]2CC(=O)c3c(O)cc(O[C@@H]4O[C@H](CO[C@@H]5O[C@@H](C)[C@H](O)[C@@H](O)[C@H]5O)[C@@H](O)[C@H](O)[C@H]4O)cc3O2)cc1O [Hesperidin] | 1.07 |
| NCC[C@H](O)C(=O)N[C@@H]1C[C@H](N)[C@@H](O[C@H]2O[C@H](CN)[C@@H](O)[C@H](O)[C@H]2O)[C@H](O)[C@H]1O[C@H]1O[C@H](CO)[C@@H](O)[C@H](N)[C@H]1O [Amikacin hydrate] | 0.0269 (active) |
| CCOc1ccc(Cc2nccc3cc(OCC)c(OCC)cc23)cc1OCC [Ethaverine hydrochloride] | 1.02 |
| O=C(CCNNC(=O)c1ccncc1)NCc1ccccc1 [Nialamide] | 1.01 |
| C[C@]12C[C@H](O)[C@H]3[C@@H](CCC4=CC(=O)CC[C@@]43C)[C@@H]1CC[C@@H]2C(=O)CO [Corticosterone] | 0.962 |
| COc1cc([C@@H]2c3cc4c(cc3[C@@H](O[C@@H]3O[C@@H]5CO[C@@H](C)O[C@H]5[C@H](O)[C@H]3O)[C@H]3COC(=O)[C@H]23)OCO4)cc(OC)c1O [Etoposide] | 1.03 |
| COc1nc(C)nc(Cl)c1NC1=NCCN1 [Moxonidine] | 1.01 |
| CCCCC1(COC(=O)CCC(=O)O)C(=O)N(c2ccccc2)N(c2ccccc2)C1=O [Suxibuzone] | 0.995 |
| CCCCOc1ccc(CC(=O)NO)cc1 [Bufexamac] | 1 |
| NCCc1ccc(O)c(O)c1 [Dopamine hydrochloride] | 1.07 |
| NCCCCCC(=O)O [Aminocaproic acid] | 1.1 |
| Clc1ccc(Nc2nnc(Cc3ccncc3)c3ccccc23)cc1 [Vatalanib] | 1.04 |
| Cc1ccc(S(=O)(=O)NC(=O)NN2CC3CCCC3C2)cc1 (stereo not drawn) [Gliclazide] | 0.996 |
| CC1(C)[C@@H](OC(=O)CCC(=O)O)CC[C@]2(C)[C@H]3C(=O)C=C4[C@@H]5C[C@@](C)(C(=O)O)CC[C@]5(C)CC[C@@]4(C)[C@]3(C)CC[C@@H]12 [Carbenoxolone disodium salt] | 0.964 |
